Assay results as given in the supplement of paper PMC12582362.
Structures can show the parent of a compound that is named as a salt. About 30 (2%) of roughly 1,500 compounds showed activity.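 How the source made its calls: active = robust z-score below -2; a few such results were not called.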 Shown is part of a subset that was picked to be rich in actives.

test system: optoTopBP1 Flp-In 293 T-REx (HEK293) cells; test: light-induced TopBP1 condensate (nuclear foci) count, plate-normalised robust z-score vs non-control wells; higher = more TopBP1 condensates (negative = condensation inhibitor), active = hit call of the paper; details: 10 µM; incubation time 2 h

Row | SMILES | light-induced TopBP1 condensate (z-score)
1 | N#C/C(=C1/SCC(c2ccccc2Cl)S1)n1ccnc1 (stereo not drawn) [Lanoconazole] | 0.321 (inactive)
2 | Nc1ncn(C2OC(CO)C(O)C2O)c(=O)n1 (stereo not drawn) [Azacytidine-5] | 0.0662 (inactive)
3 | CN(C)CCN(Cc1ccc(Cl)cc1)c1ccccn1 [Chloropyramine hydrochloride] | -0.941 (inactive)
4 | CNCCCC12CCC(c3ccccc31)c1ccccc12 [Maprotiline hydrochloride] | -0.0912 (inactive)
5 | O=C(O)c1cc(/N=N/c2ccc(S(=O)(=O)Nc3ccccn3)cc2)ccc1O [Sulfasalazine] | -0.0783 (inactive)
6 | Cn1ccnc1S [Methimazole] | -0.456 (inactive)
7 | N=C(N)NCCN1CCCCCCC1 [Guanethidine sulfate] | -0.799 (inactive)
8 | CC(=O)[C@@]12O[C@](C)(c3ccccc3)O[C@@H]1C[C@H]1[C@@H]3CCC4=CC(=O)CC[C@]4(C)[C@H]3CC[C@@]12C [Algestone acetophenide] | -1.65 (inactive)
9 | CC(C)[C@H]1CC[C@H](C(=O)N[C@H](Cc2ccccc2)C(=O)O)CC1 [Nateglinide] | -0.706 (inactive)
10 | Cc1cc(/C=C/c2ccc3cc(N(C)C)ccc3[n+]2C)c(C)n1-c1ccccc1 [Pyrvinium pamoate] | -4.74 (active)
11 | CC(=O)N[C@@H](CC(=O)N[C@@H](CCC(=O)O)C(=O)O)C(=O)O [Spaglumic acid] | 1.44 (inactive)
12 | Cc1cccn2c(=O)c(-c3nnn[nH]3)cnc12 [Pemirolast potassium] | 0.448 (inactive)
13 | COC(=O)C1=C(C)NC(C)=C(C(=O)O[C@H]2CCN(Cc3ccccc3)C2)[C@H]1c1cccc([N+](=O)[O-])c1 [Barnidipine Hydrochloride] | -1.06 (inactive)
14 | O=P(O)(O)C(O)(Cc1cccnc1)P(=O)(O)O [Risedronic acid monohydrate] | -0.826 (inactive)
15 | CC[C@H]1OC(=O)C[C@@H](O)[C@H](C)[C@@H](O[C@@H]2O[C@H](C)[C@@H](O[C@H]3C[C@@](C)(O)[C@@H](O)[C@H](C)O3)[C@H](N(C)C)[C@H]2O)[C@@H](CC=O)C[C@@H](C)C(=O)/C=C/C(C)=C/[C@@H]1CO[C@@H]1O[C@H](C)[C@@H](O)[C@@H](OC)[C@H]1OC [Tylosin] | 0.755 (inactive)
16 | CCN1CCN(Cc2ccc(Nc3ncc(F)c(-c4cc(F)c5nc(C)n(C(C)C)c5c4)n3)nc2)CC1 [Abemaciclib] | -0.486 (inactive)
17 | Cc1c(Cl)cccc1Nc1ccccc1C(=O)O [Tolfenamic acid] | -0.245 (inactive)
18 | CSc1nc2cc(Cl)c(Oc3cccc(Cl)c3Cl)cc2[nH]1 [Triclabendazole] | -2.43 (active)
19 | OC[C@H]1O[C@@H](c2ccc(Cl)c(Cc3ccc(O[C@H]4CCOC4)cc3)c2)[C@H](O)[C@@H](O)[C@@H]1O [Empagliflozin] | 0.47 (inactive)
20 | C#Cc1cccc(Nc2ncnc3cc(OCCOC)c(OCCOC)cc23)c1 [Erlotinib] | 1.27 (inactive)
21 | COc1cc(NS(=O)(=O)c2ccc(N)cc2)nc(OC)n1 [Sulfadimethoxine] | 0.224 (inactive)

Row | SMILES | light-induced TopBP1 condensate (z-score)
22 | Cn1cc([S+](C)[O-])c(=O)c2ccc(F)cc21 (stereo not drawn) [Flosequinan] | 0.501 (inactive)
23 | C[C@H]1O[C@@H](O[C@H]2[C@@H](O)C[C@H](O[C@H]3[C@@H](O)C[C@H](O[C@H]4CC[C@@]5(C)[C@H](CC[C@@H]6[C@@H]5C[C@@H](O)[C@]5(C)[C@@H](C7=CC(=O)OC7)CC[C@]65O)C4)O[C@@H]3C)O[C@@H]2C)C[C@H](O)[C@@H]1O [Digoxin] | -2.42 (active)
24 | CC(NCCC(c1ccccc1)c1ccccc1)c1ccccc1 (stereo not drawn) [Fendiline hydrochloride] | -2.06 (active)
25 | CC(C)(S)C(N)C(=O)O (racemic) [D,L-Penicillamine] | 1.98 (inactive)
26 | COc1ccc(C(=O)c2ccc(C)cc2)c(O)c1 [Mexenone] | 0.105 (inactive)
27 | COC(=O)Nc1nc2cc(C(=O)c3ccc(F)cc3)ccc2[nH]1 [Flubendazol] | -2.01 (active)
28 | Cc1ccc(C)c(OCCCC(C)(C)C(=O)O)c1 [Gemfibrozil] | 0.575 (inactive)
29 | OCCN1CCN(CC/C=C2/c3ccccc3Sc3ccc(Cl)cc32)CC1 [Zuclopenthixol dihydrochloride] | -0.966 (inactive)
30 | COc1cccc2c1C(=O)c1c(O)c3c(c(O)c1C2=O)C[C@@](O)(C(=O)CO)C[C@@H]3O[C@H]1C[C@H](N)[C@@H](O)[C@H](C)O1 [Epirubicin hydrochloride] | -3.05 (active)
31 | CO[C@@H]1[C@@H](O[C@@H]2O[C@H](C)[C@@H](O[C@H]3C[C@@](C)(O)[C@@H](O)[C@H](C)O3)[C@H](N(C)C)[C@H]2O)[C@@H](CC=O)C[C@@H](C)[C@@H](O[C@H]2CC[C@H](N(C)C)[C@@H](C)O2)/C=C/C=C/C[C@@H](C)OC(=O)C[C@H]1OC(C)=O [Acetyl spiramycin] | -0.0623 (inactive)
32 | CC(C)(C)C(O)/C=C/c1ccc2c(c1)OCO2 (stereo not drawn) [Stiripentol] | 1.26 (inactive)
33 | CN(C)[C@@H]1C(O)=C(C(=O)NCNCCCC[C@H](N)C(=O)O)C(=O)[C@@]2(O)C(O)=C3C(=O)c4c(O)cccc4[C@@](C)(O)[C@H]3C[C@@H]12 [Lymecycline] | 0.0668 (inactive)
34 | CCOc1ccc2nc3cc(N)ccc3c(N)c2c1 [Ethacridine lactate] | 0.0605 (inactive)
35 | CC1=C(C)C(=O)C(C(CCCCCC(=O)O)c2ccccc2)=C(C)C1=O (stereo not drawn) [Seratrodast] | -1.1 (inactive)
36 | CCC(C)n1ncn(-c2ccc(N3CCN(c4ccc(OCC5COC(Cn6cncn6)(c6ccc(Cl)cc6Cl)O5)cc4)CC3)cc2)c1=O (stereo not drawn) [Itraconazole] | -0.757 (inactive)
37 | CC(C)[C@H](N)C(=O)OCC(CO)OCn1cnc2c(=O)nc(N)[nH]c21 (stereo partly drawn) [Valganciclovir hydrochloride] | 0.111 (inactive)
38 | CC(=O)N[C@H]1[C@H]([C@H](O)[C@H](O)CO)OC(C(=O)O)=C[C@@H]1NC(=N)N [Zanamivir] | -0.513 (inactive)
39 | CC(=O)CC(c1ccccc1)c1c(O)c2ccccc2oc1=O (stereo not drawn) [Warfarin] | 0.476 (inactive)
40 | CN[C@@H]1[C@@H](O[C@H]2O[C@H](CO)[C@@H](N)[C@H](O)[C@H]2O)OC2C[C@@H](N)[C@@H](O[C@H]3[C@H](O)[C@@H](O)[C@H](N)C[C@@H]3N)OC2[C@@H]1O (stereo partly drawn) [Apramycin] | 0.974 (inactive)
41 | CNCC[C@@H](Oc1ccccc1C)c1ccccc1 [Tomoxetine hydrochloride] | -1.4 (inactive)
42 | CN1CCC(=C2c3ccccc3Sc3ccccc32)CC1 [Pimethixene maleate] | -1.21 (inactive)

Row | SMILES | light-induced TopBP1 condensate (z-score)
43 | CC[C@H]1OC(=O)[C@H](C)[C@@H](O[C@H]2C[C@@](C)(OC)[C@@H](O)[C@H](C)O2)[C@H](C)[C@@H](O[C@@H]2O[C@H](C)C[C@H](N(C)C)[C@H]2O)[C@](C)(O)C[C@@H](C)/C(=N\OCOCCOC)[C@H](C)[C@@H](O)[C@]1(C)O [Roxithromycin] | 0.222 (inactive)
44 | CN1CCCCC1CCN1c2ccccc2Sc2ccc([S+](C)[O-])cc21 (stereo not drawn) [Mesoridazine besylate] | 0.412 (inactive)
45 | CN(C)[C@@H]1C(O)=C(C(N)=O)C(=O)[C@@]2(O)C(O)=C3C(=O)c4c(O)cccc4[C@@](C)(O)[C@H]3C[C@@H]12 [Tetracycline hydrochloride] | 0.0489 (inactive)
46 | CC(C)=C/C(C)=N/Nc1nncc2ccccc12 [Budralazine] | -0.574 (inactive)
47 | COc1ccc(CN(CCN(C)C)c2ccccn2)cc1 [Pyrilamine maleate] | -1.49 (inactive)
48 | CN(C)C(=N)NC(=N)N [Metformin hydrochloride] | -0.726 (inactive)
49 | Cc1cc2nc3ccc(N(C)C)cc3[s+]c2cc1N [Tolonium chloride] | -9.72 (active)
50 | CC1(C)S[C@@H]2[C@H](NC(=O)C(c3ccccc3)S(=O)(=O)O)C(=O)N2[C@H]1C(=O)O (stereo partly drawn) [Sulbenicillin sodium salt] | 0.523 (inactive)
51 | Clc1ccc(C(Cn2ccnc2)OCc2csc3c(Cl)cccc23)c(Cl)c1 (stereo not drawn) [Sertaconazole nitrate] | 0.206 (inactive)
52 | CCOCCn1c(N2CCCN(C)CC2)nc2ccccc21 [Emedastine] | -0.971 (inactive)
53 | Cc1ccc2c(Cl)cc(Cl)c(O)c2n1 [Chlorquinaldol] | -9.09 (active)
54 | CCCCOC(=O)c1ccccc1Nc1cccc(C(F)(F)F)c1 [Ufenamate] | -0.0275 (inactive)
55 | CC[N+]1(CC)CCC(=C(c2ccccc2)c2ccccc2)C1C (stereo not drawn) [Prifinium Bromide] | 1.11 (inactive)
56 | COc1cc(/C=C/C(=O)N2CCN(CC(=O)N3CCCC3)CC2)cc(OC)c1OC [Cinepazide maleate] | -0.187 (inactive)
57 | CC(=O)OCC(=O)[C@@]12N=C(C)O[C@@H]1C[C@H]1[C@@H]3CCC4=CC(=O)C=C[C@]4(C)[C@H]3[C@@H](O)C[C@@]12C [Deflazacort] | -0.182 (inactive)
58 | Oc1c(Cl)cc(Cl)c2cccnc12 [Chloroxine] | -0.15 (inactive)
59 | CCCNC(C)(C)C(=O)Nc1ccccc1C [Quatacaine] | -0.106 (inactive)
60 | O=C(O)COc1nn(Cc2ccccc2)c2ccccc12 [Bendazac] | -0.242 (inactive)
61 | CC[N+](C)(CC)CCOC(=O)C1c2ccccc2Oc2ccccc21 [Methantheline bromide] | 0.691 (inactive)
62 | CO/N=C(\C(=O)N[C@@H]1C(=O)N2C(C(=O)[O-])=C(C[n+]3ccn4ncccc43)CS[C@H]12)c1nsc(N)n1 [Cefozopran hydrochloride] | 0.96 (inactive)
63 | CN(C)c1cc(NC(=O)CNC(C)(C)C)c(O)c2c1C[C@H]1C[C@H]3[C@H](N(C)C)C(O)=C(C(N)=O)C(=O)[C@@]3(O)C(O)=C1C2=O [Tigecycline] | 0.904 (inactive)
